GBA activity: modulators of human glucocerebrosidase; P04062; purified enzyme, resorufin glucoside fluorescence (screen aimed at inhibitors), 20 min; Potency, µM; 48,000 compounds, 1.1% hits; AID 360; in the data active means potency below about 15 µM; inconclusive means mostly about 16 µM to 33 µM;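 further: the screen sought inhibitors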
Target sequence (P04062 whole entry, looked up): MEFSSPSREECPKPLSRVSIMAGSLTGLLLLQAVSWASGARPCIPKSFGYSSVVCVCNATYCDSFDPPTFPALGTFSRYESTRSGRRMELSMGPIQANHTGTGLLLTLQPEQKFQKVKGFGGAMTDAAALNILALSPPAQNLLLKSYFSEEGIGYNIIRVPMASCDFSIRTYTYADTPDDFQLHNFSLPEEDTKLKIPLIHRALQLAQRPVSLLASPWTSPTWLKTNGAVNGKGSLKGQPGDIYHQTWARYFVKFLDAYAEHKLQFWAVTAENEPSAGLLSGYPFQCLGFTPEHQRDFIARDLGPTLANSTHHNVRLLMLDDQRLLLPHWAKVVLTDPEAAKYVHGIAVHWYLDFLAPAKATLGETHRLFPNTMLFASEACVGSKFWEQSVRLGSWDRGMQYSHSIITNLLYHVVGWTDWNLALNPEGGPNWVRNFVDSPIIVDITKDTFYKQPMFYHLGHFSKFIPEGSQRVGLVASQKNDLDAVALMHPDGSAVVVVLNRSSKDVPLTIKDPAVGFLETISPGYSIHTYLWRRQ
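Normal human glucocerebrosidase (0.2 nM final) was assayed with resorufin β-D-glucopyranoside (30 uM final) in 50mM citric acid/KH2PO4, 10mM sodium taurocholate, 0.01% tween-20, pH 5.9. Compounds were titrated; fluorescence (Ex 548, Em 600) read after 20 min at RT.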
FLuc inh: inhibitors of firefly luciferase; AID 411; 72,000 compounds, 2.2% hits; P08659; purified firefly luciferase, luminescence, 8 min; Potency, µM (doses to about 57.1 µM), without a hit: top-dose activity change, negative = inhibition, usual class: inhibitors; active means well fitted inhibition curve with a large enough effect; inconclusive means small, poorly fitted or top-dose-only effect; further: on the % scale 0 is the no-effect control and ±100 the full control effect; nearly all actives have a fitted effect of over 40% in size
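Titration-based qHTS; buffer 50 mM imidazole pH 7.2, 50 mM KCl, 7 mM MgCl2, 10 uM ATP, 0.01% Tween 20, 0.05% BSA; luciferase/luciferin detector mix added after compound; 8 min, ambient; luminescence.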
Bst PK mod: pyruvate kinase (B. stearothermophilus) modulation | purified pyruvate kinase, luminescence ATP production; ribose 5-phosphate activator present at AC10 | Potency, µM | 51,000 compounds, 1.2% hits; in the data active means potency below about 11 µM; inconclusive means mostly about 12 µM to 25 µM;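 the screen sought inhibitors and activators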;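 further: scaled between full activation by ribose 5 phosphate and full inhibition by luteolin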
* hit, by the source's call; i = inactive; ? = inconclusive; . = not tested or not shown; [ ] = another dose, or the depositor's remark. Compounds with a hit are over-represented: about 3.2% of the library has one in this group of screens. Potency means the concentration at half of the fitted maximal effect.

SMILES	GBA activity	FLuc inh	Bst PK mod
O=[N+]([O-])c1ccc(CSc2ncnc3c2ncn3[C@@H]2O[C@@H](CO)[C@@H](O)[C@H]2O)cc1	.	1%	.
CCCCn1c(-c2ccccc2)nnc1-c1ccccc1	>77	0%	>57
O=C(Nc1ccc(CN2CCOCC2)cc1)c1cc2ccccc2o1	>77	13µM*	i
O=S(=O)(c1ccccc1S(=O)(=O)N1CCCCC1)N1CCCCC1	>77	4%	>57
CCN1CCN(C(=O)N[C@H](C(=O)N[C@@H]2C(=O)N3C(C(=O)O)=C(CSc4nnnn4C)CS[C@@H]23)c2ccc(O)cc2)C(=O)C1=O	.	1%[25.5 µM]	.
O=C(CN1CCC(c2nc3ccccc3[nH]2)CC1)Nc1ccc2c(c1)OCO2	14*	-2%	>57
Cc1ccc(C2CC(c3ccco3)n3ncnc3N2)cc1 (stereo not drawn)	.	2%	.
COc1ccc2c(c1)Cc1cc(N=[N+]([O-])c3ccc4c(c3)Cc3cc(OC)ccc3-4)ccc1-2	.	-3%[11.4 µM]	.
NC(N)=N[C@@H]1C(O)[C@H](N=C(N)N)[C@@H](O)C(O)[C@H]1O (stereo partly drawn)	.	3%[11.4 µM]	.
Cc1ccc(-c2nc3cc(NC(=O)C(C)C)ccc3o2)cc1C	>77	2µM*	1.7*
Cc1cc(N)c2ccccc2[n+]1CCCCCCCCCC[n+]1c(C)cc(N)c2ccccc21	.	2%	.
Cc1cc(NC(=O)c2oc3ccccc3c2C)ccc1-n1cnnn1	.	10µM*	i
CCOC(=O)Cc1csc(NC(=O)c2ccc(Br)s2)n1	.	-5%	.
O=C(Nc1ccc(-c2nc3ccccc3[nH]2)cc1)C1CCCO1 (stereo not drawn)	i	2.5µM*	3.2*
O=C(CN1C(=O)c2ccccc2C1=O)[C@@H](O)CN1C(=O)c2ccccc2C1=O	.	4%[11.4 µM]	.
O=C(Nc1ccc2nn(-c3ccccc3)nc2c1)c1ccc2c(c1)OCO2	>77	0%	>57
COCCn1c(C)cc(C(=O)COC(=O)c2cc3c(s2)CCC3)c1C	>77	-5%	>57
CC(=O)Nc1cccc(Oc2ccc(-c3noc(C)n3)cc2)c1	>77	13µM*	i
COC(=O)Cc1c(C)nc2nc(-c3ccc(OC)cc3)[nH]n2c1=O	>77	13µM*	.
CCOc1cc(C(=O)Nc2ccc(S(=O)(=O)Nc3cc(C)on3)cc2)cc(OCC)c1OCC	>77	1%	>57
Cc1nc2c3cnn(-c4ccccc4)c3ncn2n1	>77	-13%	.
N[C@@H](CC1=CS(=O)(=O)c2ccc(Cl)cc21)C(=O)O	.	3%[11.4 µM]	.
O=C(COc1ccc(S(=O)(=O)NC2CCCCC2)cc1Cl)NCc1cccnc1	?	-13%	>57
CC(C)CN(CC#N)CC(C)C	.	2%[11.4 µM]	.
CCOC(=O)CC(=O)CSc1nc2c(cc1C#N)CCCCC2	.	10µM*	?
SMILES	GBA activity	FLuc inh	Bst PK mod
Cc1ccc(-c2nc3cc(NC(=O)C(C)C)ccc3o2)cc1	.	5µM*	.
FC(F)Sc1ccc(Nc2ncnc3nc[nH]c23)cc1	5.3*	-11%	i
Nc1nonc1-c1nc2ccccc2[nH]1	>77	0%	.
CCOC(=O)CNc1ncnc2nc[nH]c12	.	10µM*	.
Cc1ccc(C[C@H](Cc2nc3ccccc3[nH]2)c2nc3ccccc3[nH]2)cc1	.	-5%[11.4 µM]	.
Cc1ccc2c(CC(=O)N3CCc4ccccc43)coc2c1	>77	20µM*	>57
Cc1nnc(NC(=O)c2ccc(S(=O)(=O)N(C)Cc3ccccc3)cc2)o1	14*	0%	>57
COC(=O)c1sc2ccccc2c1N	.	-8%	.
CC(CCc1nc2ccccc2s1)(c1ccc(O)cc1)c1ccc(O)cc1	.	1%[11.4 µM]	.
O=C(c1ccc2c3c(cccc13)C(=O)N(O)C2=O)N1CCCCC1	.	1%[25.5 µM]	>26
O=C(O)C(Sc1ccc(Cl)cc1)Sc1ccc(Cl)cc1	.	3%[11.4 µM]	.
COc1ccc(-c2nc(-c3ccccc3OC)no2)cc1OC	>77	16µM*	i
CC(C)=C[C@H]1[C@@H](COC(=O)c2ccccc2Cl)C1(C)C	.	-1%[11.4 µM]	.
O=C(c1csnn1)N1CCC2(CC1)CCN(c1ncccn1)CC2	.	1%[11.4 µM]	.
CC(=O)OC[C@H]1O[C@@H](O/N=C\[C@@H](C)[C@H](OCc2ccccc2)C(C)C)[C@H](OC(C)=O)[C@@H](OC(C)=O)[C@H]1OC(C)=O	.	0%[11.4 µM]	.
CCOc1ccc(Nc2nc(NCCN3CCOCC3)nc(OC)n2)cc1	?	-3%	6.3*
O=C(Cc1cc(=O)[nH]c(=O)[nH]1)N1CCC(Cc2ccccc2)CC1	.	10µM*	.
CCOc1ccc(-c2nc(C#N)c(NCC(C)C)o2)cc1	.	-3%[25.5 µM]	>26
CO[C@@H]1COC(=O)[C@@H](C)NC(=O)C/C=C\[C@@H](C)[C@H](NS(=O)(=O)c2ccc(C)cc2)COC(=O)[C@H](C)NC(=O)C/C=C\[C@H]1C	.	2%[11.4 µM]	.
COc1cccc(Cn2c(=O)c(-c3cn(C)c4ccccc34)nc3cnc(OC)nc32)c1	.	1%[11.4 µM]	.
O=C(Nc1ccc(CN2CCCCC2)cc1)c1ccc(Br)o1	>77	13µM*	>57
O=c1[nH]c(N2CCc3ccccc3C2)nc2c1CCCC2	4.6*	-1%	>57
COc1ccccc1-c1nc(C#N)c(N2CCC(Cc3ccccc3)CC2)o1	>77	4%	>57
Cn1cccc1C(=O)N1CCC2(CCCN(C(=O)Nc3cccc(F)c3)C2)CC1	.	0%[11.4 µM]	.
CCOC(=O)NC(Nc1nc2ccccc2s1)(C(=O)OCC)C(F)(F)F (stereo not drawn)	>77	0%	>57
SMILES	GBA activity	FLuc inh	Bst PK mod
CC(NC(=O)c1ccccc1)(C(=O)O)C(=O)O	.	-2%[11.4 µM]	.
O=c1c(-c2ccc(F)cc2)nc2cnc(N3CCOCC3)nc2n1C[C@H]1CCCO1	.	-1%[11.4 µM]	.
COc1ccc(Br)cc1CNc1ccc(O)cc1	i	-3%	>57
Cc1cc(NC(=O)c2ccc(N(C)S(=O)(=O)c3ccccc3)cc2)no1	15*	2%	>57
Oc1ccccc1C1Nc2cccc3cccc(c23)N1	>77	-10%	3.6*
Cc1ccc2[nH]c3c(c2c1)CCc1cn[nH]c1-3	>77	-6%	8.7*
CCCC12CN3CC(C)(CN(C1)C3c1ccc(OC)cc1)C2=O (stereo not drawn)	.	1%	>57
O=C(OCc1csc(-c2ccccc2)n1)c1cccs1	>77	13µM*	?
O=C(Nc1ccc(CN2CCOCC2)cc1)c1cc2ccccn2n1	.	4µM*	.
O=C(CCCn1c(=O)[nH]c2ccccc2c1=O)N1CCN(c2ccccn2)CC1	.	3%	.
Nc1nc(Nc2cccc(F)c2)nc2ccccc12	13*	10µM*	9.4*
Cn1nnc(NC(=O)c2ccccc2F)n1	.	-12%	.
CCN(CC)C(=O)Oc1ccc2c(=O)c(-c3ccc(OC)cc3)coc2c1	>77	-29%	>57
NCCNS(=O)(=O)c1ccc(N)cc1	.	0%[11.4 µM]	.

From PubChem BioAssay
